PubChem BioAssay (NCATS)
Records with an inconclusive call do not appear. Values without a mark were called inactive. The source made the active and inactive calls. Calls follow the shape of the dose curve; as a rule, active = well fitted cell-killing curve with a large enough effect; inconclusive = small, poorly fitted or top-dose-only effect, or effect the other way; inactive = no such curve, though single readings can be large or run the other way.

Assay: Viability qHTS for spleen associated tyrosine kinase inhibitor (SYKi) drug resistant MV4-11 cells (AID 1963824); also: nearly all actives have a fitted effect of over 35% in size
Conditions: SYKi-resistant MV4-11 viability, CellTiter-Glo, 72 h; series mostly up to 45 µM; viability, % of control: at the top concentration
Outline: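 SYK inhibitor-resistant MV4-11 AML cells, 500 per well, added to predispensed compounds and incubated 72 hr at 37 C, 5% CO2. Viability measured by CellTiter-Glo luminescence after 10 min at room temperature.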
Potency is read from the fitted curve at half-maximal effect.

SMILES | viability, % of control | Potency
NC(=O)NC1NC(=O)NC1=O (stereo not given) | 74.5% | 
O=c1[nH]c(=O)c2ccccc2o1 | 95.1% | 
NS(=O)(=O)c1ccc(NC(=O)CCC(=O)O)cc1 | 101% | 
CN1Cc2cc(C(=O)N3CCC(C4CCNCC4)CC3)ccc2N[C@@H](CC(=O)O)C1=O | 102% | 
OC[C@H]1O[C@@H](n2cnc3c2NC=NC[C@H]3O)C[C@@H]1O |  | inactive
O=C(Oc1ccccc1)c1ccccc1O | 97.4% | 
CCCCCCCCCCOc1cc2c(=O)c(C(=O)OCC)c[nH]c2cc1OCC | 107% [at 4.97 µM] | 
CCNC(=O)/C=C/c1cccc(Br)c1 | 91.3% | 
CC[C@@]1(c2ccccc2)NC(=O)N(C)C1=O | 72.1% | 
FC(F)(F)C(Cl)Br (stereo not given) | 111% | 
C[C@H]1[C@H](NC(=O)/C(=N/OC(C)(C)C(=O)O)c2csc(N)n2)C(=O)N1S(=O)(=O)O (stereo in doubt) | 80.4% | 
O=C(O)c1ccc(S(=O)(=O)N(Cl)Cl)cc1 | 89.1% | 
O=C(O)CCCCCCCC(=O)O | 87% | 
CC1CCN(CCCC(=O)c2ccc(F)cc2)CC1 | 79.6% | 
CC(=O)Nc1ccccc1 | 113% | 
CCOc1ccc(NC(C)=O)cc1 | 88.4% | 
CCn1ccc(NS(=O)(=O)c2ccc(N)cc2)nc1=O | 92.8% | 
O=C(Nc1ccc(Cl)cc1)Nc1ccc(Cl)c(Cl)c1 |  | 9.44 µM (active)
CCCN(CCC)S(=O)(=O)c1ccc(C(=O)O)cc1 | 78.9% | 
CC(=O)Nc1ncc([N+](=O)[O-])s1 | 69% | 

SMILES | viability, % of control | Potency
CC(C)CCCC(C)N (stereo not given) | 56.7% | 
CC[C@H]1OC(=O)[C@H](C)[C@@H](O[C@H]2C[C@@](C)(OC)[C@@H](O)[C@H](C)O2)[C@H](C)[C@@H](O[C@@H]2O[C@H](C)C[C@H](N(C)C)[C@H]2O)[C@](C)(O)C[C@@H](C)CN(C)[C@H](C)[C@@H](O)[C@]1(C)O | 72.5% | 
NC(N)=NS(=O)(=O)c1ccc(N)cc1 | 85.7% | 
CC(C)=CCC/C(C)=C/CC/C(C)=C/CCC(=O)OC/C=C(\C)CCC=C(C)C | 109% | 
Cn1c(=O)c2[nH]cnc2n(C)c1=O |  | inactive
Cc1sccc1Br | 107% | 
CCC(=O)Nc1ccc(O)cc1 | 105% | 
C/C=C/C(=O)N(CC)c1ccccc1C | 94.4% | 
Nc1nc(=O)n([C@@H]2O[C@H](CO)[C@@H](O)[C@@H]2F)cc1I | 63.6% | 
CN(C)C(=O)c1cc2cnc(Nc3ccc(N4CCNCC4)cn3)nc2n1C1CCCC1 |  | 5.17 µM (active)
CCn1cc(C(=O)O)c(=O)c2cnc(N3CCCC3)nc21 | 103% [at 9.25 µM] | 
Cc1cccc(C)c1NC(=O)c1ccccc1C(=O)O | 97.7% | 
O=C(NCN1CCOCC1)c1cnccn1 | 110% | 
CN1[C@@H]2CC[C@H]1CC(OC(=O)c1c[nH]c3ccccc13)C2 (stereo not given in full) |  | inactive
CNc1c2c(nn1C)CCCC2 | 74.7% | 
O=C1NCC2(CCN(CCc3ccccc3)CC2)O1 | 101% | 
[O-][n+]1cccc(/C(Cl)=N/OC[C@@H](O)CN2CCCCC2)c1 | 87.3% | 
O=C(O)C(=O)Nc1cccc(-c2nn[nH]n2)c1 |  | inactive
OC1(c2ccc(Cl)cc2)CCNCC1 | 89.4% | 
Cc1cccc(-c2nn3c(c2-c2ccnc4ccc(C(N)=O)cc24)CCC3)n1 | 94.2% | 
